Experimental data as given in paper PMC7862700, “An all-to-all approach to the identification of sequence-specific readers for epigenetic DNA modifications on cytosine”.

How the values were obtained:
Assay in all cases: DAPPL (digital affinity profiling via proximity ligation, sequencing); 10 mM Tris-HCl pH 7.5, 50 mM NaCl, 1 mM DTT, 4% glycerol, room temperature, 30 min; GST-TFs on glutathione beads, 16-mer random dsDNA library, 0.1% formaldehyde crosslink after washing; high values mean tight binding
FLI1 = target: T1, FLI1 (Homo sapiens, UniProt Q01543 1-452); settings: protein: recombinant; tags: N-terminal GST; dsDNA, one strand shown
T1 sequence: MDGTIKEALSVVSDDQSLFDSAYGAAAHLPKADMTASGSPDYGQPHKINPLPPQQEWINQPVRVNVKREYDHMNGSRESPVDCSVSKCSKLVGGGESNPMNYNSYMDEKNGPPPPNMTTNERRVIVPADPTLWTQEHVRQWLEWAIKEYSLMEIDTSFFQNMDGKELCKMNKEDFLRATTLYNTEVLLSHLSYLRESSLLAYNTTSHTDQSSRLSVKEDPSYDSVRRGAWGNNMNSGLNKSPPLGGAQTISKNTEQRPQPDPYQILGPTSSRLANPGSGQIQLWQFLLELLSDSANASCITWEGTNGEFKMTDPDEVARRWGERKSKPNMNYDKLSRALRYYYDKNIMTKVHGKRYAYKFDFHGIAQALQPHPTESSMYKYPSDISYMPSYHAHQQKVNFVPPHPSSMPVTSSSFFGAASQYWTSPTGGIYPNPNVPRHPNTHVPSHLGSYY
In short: (§1)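 A tag-only sample was pooled with DNA-barcoded human transcription factors that had been expressed in yeast as GST fusions and captured on glutathione beads. The pools were incubated for 30 min at room temperature with 200 nmole of a random double-stranded 16-mer DNA library in Tris/NaCl/DTT/glycerol buffer, then washed, crosslinked with 0.1% formaldehyde, proximity-ligated (BsaI/T4 ligase, 1 h, 37 °C), PCR-amplified and sequenced on an Illumina NextSeq500. Binding signal is each hexamer's read frequency for a factor divided by its frequency for the tag-only sample.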

ELK1 = target: T2, ELK1 (Homo sapiens, UniProt P19419 1-428); settings: protein: recombinant; tags: N-terminal GST; dsDNA, one strand shown
T2 sequence: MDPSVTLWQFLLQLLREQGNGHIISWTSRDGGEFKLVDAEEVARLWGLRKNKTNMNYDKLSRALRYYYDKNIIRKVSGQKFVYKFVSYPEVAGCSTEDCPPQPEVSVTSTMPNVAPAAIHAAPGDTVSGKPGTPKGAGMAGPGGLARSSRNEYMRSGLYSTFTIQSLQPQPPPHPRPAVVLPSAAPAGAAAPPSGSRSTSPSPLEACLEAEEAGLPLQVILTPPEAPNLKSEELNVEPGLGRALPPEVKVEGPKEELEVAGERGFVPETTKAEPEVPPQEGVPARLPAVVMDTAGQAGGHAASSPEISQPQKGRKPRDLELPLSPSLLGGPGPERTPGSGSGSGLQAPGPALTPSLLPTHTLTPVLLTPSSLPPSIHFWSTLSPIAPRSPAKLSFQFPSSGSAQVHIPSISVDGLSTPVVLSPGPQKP
In short: as §1

GABPA = target: T3, GABPA (Homo sapiens, UniProt Q06546 1-454); settings: protein: recombinant; tags: N-terminal GST; dsDNA, one strand shown
T3 sequence: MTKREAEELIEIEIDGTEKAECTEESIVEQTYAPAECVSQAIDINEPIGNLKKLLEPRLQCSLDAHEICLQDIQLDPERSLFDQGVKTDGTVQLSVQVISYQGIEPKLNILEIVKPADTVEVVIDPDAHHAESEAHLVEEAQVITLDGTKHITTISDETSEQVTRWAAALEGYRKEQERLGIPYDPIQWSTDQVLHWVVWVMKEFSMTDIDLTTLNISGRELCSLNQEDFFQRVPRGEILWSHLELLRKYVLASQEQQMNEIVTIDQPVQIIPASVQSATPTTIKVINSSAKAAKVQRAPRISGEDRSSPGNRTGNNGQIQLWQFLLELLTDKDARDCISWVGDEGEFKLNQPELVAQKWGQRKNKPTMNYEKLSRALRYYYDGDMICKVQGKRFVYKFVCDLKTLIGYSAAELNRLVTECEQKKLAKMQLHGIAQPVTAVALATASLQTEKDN
In short: as §1

ERG = target: T4, ERG (Homo sapiens, UniProt P11308 1-479); settings: protein: recombinant; tags: N-terminal GST; dsDNA, one strand shown
T4 sequence: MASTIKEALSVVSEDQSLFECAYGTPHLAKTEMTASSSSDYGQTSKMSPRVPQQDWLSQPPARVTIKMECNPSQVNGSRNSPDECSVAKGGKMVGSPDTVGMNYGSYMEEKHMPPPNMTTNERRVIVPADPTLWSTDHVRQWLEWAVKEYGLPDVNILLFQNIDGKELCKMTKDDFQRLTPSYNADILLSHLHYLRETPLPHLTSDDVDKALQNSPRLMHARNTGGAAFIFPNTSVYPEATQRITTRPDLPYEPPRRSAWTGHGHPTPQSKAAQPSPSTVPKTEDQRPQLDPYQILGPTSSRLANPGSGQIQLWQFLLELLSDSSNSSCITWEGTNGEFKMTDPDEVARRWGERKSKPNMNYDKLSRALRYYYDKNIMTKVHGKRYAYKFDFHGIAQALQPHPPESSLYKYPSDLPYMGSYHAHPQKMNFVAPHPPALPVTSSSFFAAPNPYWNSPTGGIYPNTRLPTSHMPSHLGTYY
In short: as §1

ELF1 = ELF1 (Homo sapiens, UniProt P32519 1-619); settings: protein: recombinant; tags: N-terminal GST; dsDNA, one strand shown
ELF1, sequence (P32519 whole entry): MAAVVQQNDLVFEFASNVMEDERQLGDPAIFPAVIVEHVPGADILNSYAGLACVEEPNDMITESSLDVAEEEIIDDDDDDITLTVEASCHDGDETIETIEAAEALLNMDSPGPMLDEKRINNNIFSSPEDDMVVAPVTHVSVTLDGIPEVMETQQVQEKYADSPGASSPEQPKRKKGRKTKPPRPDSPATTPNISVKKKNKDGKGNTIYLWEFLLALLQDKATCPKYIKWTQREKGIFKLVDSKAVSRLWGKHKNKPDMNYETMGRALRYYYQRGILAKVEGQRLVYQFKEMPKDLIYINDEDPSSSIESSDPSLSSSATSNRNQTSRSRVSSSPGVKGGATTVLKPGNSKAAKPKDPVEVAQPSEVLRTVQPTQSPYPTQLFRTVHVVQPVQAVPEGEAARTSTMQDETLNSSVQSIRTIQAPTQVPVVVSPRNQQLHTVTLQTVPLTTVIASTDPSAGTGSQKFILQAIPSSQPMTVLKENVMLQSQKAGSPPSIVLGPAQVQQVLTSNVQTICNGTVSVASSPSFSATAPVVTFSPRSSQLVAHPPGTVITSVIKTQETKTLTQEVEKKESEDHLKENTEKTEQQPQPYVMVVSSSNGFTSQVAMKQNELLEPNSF
In short: as §1

SPI1 = SPI1 (Homo sapiens, UniProt P17947 1-270); settings: protein: recombinant; tags: N-terminal GST; dsDNA, one strand shown
In short: as §1

SPIB = SPIB (Homo sapiens, UniProt Q01892 1-262); settings: protein: recombinant; tags: N-terminal GST; dsDNA, one strand shown
SPIB, sequence (Q01892 whole entry): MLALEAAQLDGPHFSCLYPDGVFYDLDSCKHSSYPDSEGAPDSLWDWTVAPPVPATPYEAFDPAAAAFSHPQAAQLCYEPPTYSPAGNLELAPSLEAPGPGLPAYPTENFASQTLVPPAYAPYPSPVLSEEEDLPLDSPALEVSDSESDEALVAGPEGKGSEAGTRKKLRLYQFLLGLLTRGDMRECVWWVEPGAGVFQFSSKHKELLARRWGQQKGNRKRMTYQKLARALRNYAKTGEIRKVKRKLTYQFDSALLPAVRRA
In short: as §1

ELK3 = target: T5, ELK3 (Homo sapiens, UniProt P41970 1-407); settings: protein: recombinant; tags: N-terminal GST; dsDNA, one strand shown
T5 sequence: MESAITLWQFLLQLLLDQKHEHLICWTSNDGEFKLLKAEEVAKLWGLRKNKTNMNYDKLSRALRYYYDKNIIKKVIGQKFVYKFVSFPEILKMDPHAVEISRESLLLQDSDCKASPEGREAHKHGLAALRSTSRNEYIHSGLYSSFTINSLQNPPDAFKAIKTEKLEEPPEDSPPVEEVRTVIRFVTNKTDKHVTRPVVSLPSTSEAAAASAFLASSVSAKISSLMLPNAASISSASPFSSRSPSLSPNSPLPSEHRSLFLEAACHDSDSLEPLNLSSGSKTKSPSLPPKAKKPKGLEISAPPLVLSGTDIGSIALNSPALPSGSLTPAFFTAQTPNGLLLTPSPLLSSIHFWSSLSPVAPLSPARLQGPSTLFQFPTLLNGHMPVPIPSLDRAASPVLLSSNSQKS
In short: as §1

FEV = target: T6, FEV (Homo sapiens, UniProt Q99581 1-238); settings: protein: recombinant; tags: N-terminal GST; dsDNA, one strand shown
T6 sequence: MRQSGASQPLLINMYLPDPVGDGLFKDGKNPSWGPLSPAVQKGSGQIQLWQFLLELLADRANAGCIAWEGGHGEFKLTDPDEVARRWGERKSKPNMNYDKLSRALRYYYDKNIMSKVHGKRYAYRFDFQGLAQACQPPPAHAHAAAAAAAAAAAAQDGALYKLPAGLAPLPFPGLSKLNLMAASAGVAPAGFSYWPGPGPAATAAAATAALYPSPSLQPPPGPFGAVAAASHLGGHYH
In short: as §1

ETV5 = ETV5 (Homo sapiens, UniProt P41161 1-510); settings: protein: recombinant; tags: N-terminal GST; dsDNA, one strand shown
ETV5, sequence (P41161 whole entry): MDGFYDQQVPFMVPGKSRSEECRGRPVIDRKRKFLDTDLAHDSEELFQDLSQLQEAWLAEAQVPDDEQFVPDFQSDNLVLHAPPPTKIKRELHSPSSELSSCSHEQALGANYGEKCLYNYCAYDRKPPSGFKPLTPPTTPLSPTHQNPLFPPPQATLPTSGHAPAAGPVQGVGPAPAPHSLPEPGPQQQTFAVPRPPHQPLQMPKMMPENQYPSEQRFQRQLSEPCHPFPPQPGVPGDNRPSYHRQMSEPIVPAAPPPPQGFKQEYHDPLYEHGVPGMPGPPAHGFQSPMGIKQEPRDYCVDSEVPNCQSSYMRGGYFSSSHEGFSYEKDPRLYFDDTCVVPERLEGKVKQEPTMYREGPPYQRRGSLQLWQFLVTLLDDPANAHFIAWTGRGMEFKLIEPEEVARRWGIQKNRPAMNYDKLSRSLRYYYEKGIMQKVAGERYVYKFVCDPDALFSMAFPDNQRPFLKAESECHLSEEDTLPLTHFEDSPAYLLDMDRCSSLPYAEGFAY
In short: as §1

HSF1 = HSF1 (Homo sapiens, UniProt Q00613 1-529); settings: protein: recombinant; tags: N-terminal GST; chain copies: 3; dsDNA, one strand shown
HSF1, sequence (Q00613 whole entry): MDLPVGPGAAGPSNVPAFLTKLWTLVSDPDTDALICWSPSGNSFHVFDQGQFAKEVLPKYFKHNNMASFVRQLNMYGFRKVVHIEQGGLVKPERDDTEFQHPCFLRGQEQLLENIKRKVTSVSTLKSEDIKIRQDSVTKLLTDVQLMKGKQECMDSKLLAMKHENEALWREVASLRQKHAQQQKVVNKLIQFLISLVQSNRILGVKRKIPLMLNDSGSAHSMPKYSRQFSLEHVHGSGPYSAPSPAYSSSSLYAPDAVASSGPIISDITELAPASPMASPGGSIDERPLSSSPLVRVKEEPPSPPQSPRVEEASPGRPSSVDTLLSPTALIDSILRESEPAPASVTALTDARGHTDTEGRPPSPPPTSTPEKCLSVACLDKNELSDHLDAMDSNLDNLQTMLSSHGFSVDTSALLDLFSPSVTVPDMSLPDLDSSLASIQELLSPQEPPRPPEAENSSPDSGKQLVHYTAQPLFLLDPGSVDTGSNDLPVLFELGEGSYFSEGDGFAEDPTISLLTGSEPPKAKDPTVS
In short: as §1

ELF4 = ELF4 (Homo sapiens, UniProt Q99607 1-663); settings: protein: recombinant; tags: N-terminal GST; dsDNA, one strand shown
ELF4, sequence (Q99607 whole entry): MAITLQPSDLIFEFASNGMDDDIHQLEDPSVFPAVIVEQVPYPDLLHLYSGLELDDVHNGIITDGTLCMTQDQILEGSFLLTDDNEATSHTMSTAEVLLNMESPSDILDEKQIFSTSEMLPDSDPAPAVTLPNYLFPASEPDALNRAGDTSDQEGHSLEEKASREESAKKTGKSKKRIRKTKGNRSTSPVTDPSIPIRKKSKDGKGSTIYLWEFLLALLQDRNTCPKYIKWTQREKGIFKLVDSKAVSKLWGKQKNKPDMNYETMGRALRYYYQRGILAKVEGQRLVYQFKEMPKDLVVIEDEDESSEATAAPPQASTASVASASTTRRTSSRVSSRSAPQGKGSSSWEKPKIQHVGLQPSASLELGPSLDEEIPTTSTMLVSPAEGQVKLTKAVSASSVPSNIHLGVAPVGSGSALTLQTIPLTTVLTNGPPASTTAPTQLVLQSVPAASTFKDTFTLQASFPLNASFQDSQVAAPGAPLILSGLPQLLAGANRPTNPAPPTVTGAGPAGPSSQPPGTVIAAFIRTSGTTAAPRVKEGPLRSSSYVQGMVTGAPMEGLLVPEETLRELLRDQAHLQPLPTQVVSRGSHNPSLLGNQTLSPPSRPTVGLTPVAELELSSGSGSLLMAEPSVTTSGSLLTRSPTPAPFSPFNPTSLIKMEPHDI
In short: as §1

ELK4 = target: T7, ELK4 (Homo sapiens, UniProt P28324-2 1-405); settings: protein: recombinant; tags: N-terminal GST; dsDNA, one strand shown
T7 sequence: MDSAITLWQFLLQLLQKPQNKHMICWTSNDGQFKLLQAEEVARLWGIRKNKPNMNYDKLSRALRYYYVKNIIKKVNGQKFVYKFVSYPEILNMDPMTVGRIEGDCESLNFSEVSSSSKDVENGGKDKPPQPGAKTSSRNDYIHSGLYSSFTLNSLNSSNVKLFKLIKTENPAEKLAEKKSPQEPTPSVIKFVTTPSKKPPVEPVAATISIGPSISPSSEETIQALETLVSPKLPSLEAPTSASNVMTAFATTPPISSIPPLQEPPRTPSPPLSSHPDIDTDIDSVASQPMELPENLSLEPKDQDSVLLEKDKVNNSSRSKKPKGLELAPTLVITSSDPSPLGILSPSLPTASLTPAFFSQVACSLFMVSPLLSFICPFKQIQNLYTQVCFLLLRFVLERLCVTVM
In short: as §1

ETV2 = target: T8, ETV2 (Homo sapiens, UniProt O00321 1-342); settings: protein: recombinant; tags: N-terminal GST; dsDNA, one strand shown
T8 sequence: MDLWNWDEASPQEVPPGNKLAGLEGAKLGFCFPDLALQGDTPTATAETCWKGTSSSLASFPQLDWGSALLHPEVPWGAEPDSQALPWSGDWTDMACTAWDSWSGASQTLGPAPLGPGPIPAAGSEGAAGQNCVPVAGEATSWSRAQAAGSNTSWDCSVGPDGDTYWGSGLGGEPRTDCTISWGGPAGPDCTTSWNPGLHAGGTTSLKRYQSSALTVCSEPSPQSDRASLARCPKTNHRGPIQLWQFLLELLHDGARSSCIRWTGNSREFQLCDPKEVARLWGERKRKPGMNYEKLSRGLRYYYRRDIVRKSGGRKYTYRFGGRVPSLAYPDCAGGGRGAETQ
In short: as §1

ELF3 = target: T9, ELF3 (Homo sapiens, UniProt P78545 1-371); settings: protein: recombinant; tags: N-terminal GST; dsDNA, one strand shown
T9 sequence: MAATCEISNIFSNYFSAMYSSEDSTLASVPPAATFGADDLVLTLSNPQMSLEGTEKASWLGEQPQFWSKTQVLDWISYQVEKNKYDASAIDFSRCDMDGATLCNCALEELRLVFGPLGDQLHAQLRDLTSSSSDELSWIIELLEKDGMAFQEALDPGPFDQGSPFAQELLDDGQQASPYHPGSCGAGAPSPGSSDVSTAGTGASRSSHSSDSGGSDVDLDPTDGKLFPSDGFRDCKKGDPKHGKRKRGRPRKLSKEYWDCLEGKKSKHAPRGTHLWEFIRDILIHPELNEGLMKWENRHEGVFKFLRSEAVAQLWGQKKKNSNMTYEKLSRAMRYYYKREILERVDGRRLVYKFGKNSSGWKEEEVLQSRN
In short: as §1

CRX = CRX (Homo sapiens, UniProt O43186 1-299); settings: protein: recombinant; tags: N-terminal GST; dsDNA, one strand shown
CRX, sequence (O43186 whole entry): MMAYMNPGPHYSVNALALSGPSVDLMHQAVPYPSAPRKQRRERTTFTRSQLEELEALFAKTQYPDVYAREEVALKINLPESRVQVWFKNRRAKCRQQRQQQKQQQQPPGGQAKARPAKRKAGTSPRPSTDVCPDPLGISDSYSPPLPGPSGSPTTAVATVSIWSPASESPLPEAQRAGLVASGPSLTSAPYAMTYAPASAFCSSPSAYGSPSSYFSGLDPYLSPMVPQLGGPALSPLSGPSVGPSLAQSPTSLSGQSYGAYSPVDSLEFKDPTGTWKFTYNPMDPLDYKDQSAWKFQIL
In short: as §1

ETV1 = ETV1 (Homo sapiens, UniProt P50549 1-477); settings: protein: recombinant; tags: N-terminal GST; dsDNA, one strand shown
ETV1, sequence (P50549 whole entry): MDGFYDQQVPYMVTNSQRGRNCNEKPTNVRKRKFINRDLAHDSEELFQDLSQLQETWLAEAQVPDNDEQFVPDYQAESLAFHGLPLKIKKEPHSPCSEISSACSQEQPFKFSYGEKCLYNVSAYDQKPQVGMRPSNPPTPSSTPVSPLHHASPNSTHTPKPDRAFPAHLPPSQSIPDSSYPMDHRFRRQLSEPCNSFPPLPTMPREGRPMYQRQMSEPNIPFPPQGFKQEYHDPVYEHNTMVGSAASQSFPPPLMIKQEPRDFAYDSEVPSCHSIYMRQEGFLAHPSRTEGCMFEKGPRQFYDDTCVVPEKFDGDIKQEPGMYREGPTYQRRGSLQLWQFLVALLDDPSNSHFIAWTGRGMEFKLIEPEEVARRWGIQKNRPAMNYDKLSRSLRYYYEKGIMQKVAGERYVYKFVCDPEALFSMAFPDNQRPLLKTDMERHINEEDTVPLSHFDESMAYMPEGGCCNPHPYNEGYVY
In short: as §1

EHF = target: T10, EHF (Homo sapiens, UniProt Q9NZC4 1-300); settings: protein: recombinant; tags: N-terminal GST; dsDNA, one strand shown
T10 sequence: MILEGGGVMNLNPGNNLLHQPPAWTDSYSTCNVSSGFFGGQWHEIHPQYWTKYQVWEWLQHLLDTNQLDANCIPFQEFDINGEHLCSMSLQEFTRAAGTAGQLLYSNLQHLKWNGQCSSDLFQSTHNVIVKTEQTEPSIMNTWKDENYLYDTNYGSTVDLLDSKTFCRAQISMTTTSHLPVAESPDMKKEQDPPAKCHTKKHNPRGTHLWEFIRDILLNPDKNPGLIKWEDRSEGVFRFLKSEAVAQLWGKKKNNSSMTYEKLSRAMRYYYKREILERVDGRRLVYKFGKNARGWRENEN
In short: as §1

Sequence	binding signal (FLI1)	binding signal (ELK1)	binding signal (GABPA)	binding signal (ERG)	binding signal (ELF1)	binding signal (SPI1)	binding signal (SPIB)	binding signal (ELK3)	binding signal (FEV)	binding signal (ETV5)	binding signal (HSF1)	binding signal (ELF4)	binding signal (ELK4)	binding signal (ETV2)	binding signal (ELF3)	binding signal (CRX)	binding signal (ETV1)	binding signal (EHF)
AAGACT	1.09 fold enrichment (6-mer frequency, TF over GST control)	1.12 fold enrichment (6-mer frequency, TF over GST control)	1.06 fold enrichment (6-mer frequency, TF over GST control)	1.1 fold enrichment (6-mer frequency, TF over GST control)	1.08 fold enrichment (6-mer frequency, TF over GST control)	1.12 fold enrichment (6-mer frequency, TF over GST control)	1.08 fold enrichment (6-mer frequency, TF over GST control)	1.14 fold enrichment (6-mer frequency, TF over GST control)	1.08 fold enrichment (6-mer frequency, TF over GST control)	1.09 fold enrichment (6-mer frequency, TF over GST control)	1.23 fold enrichment (6-mer frequency, TF over GST control)	1.14 fold enrichment (6-mer frequency, TF over GST control)	1.06 fold enrichment (6-mer frequency, TF over GST control)	1.07 fold enrichment (6-mer frequency, TF over GST control)	1.1 fold enrichment (6-mer frequency, TF over GST control)	1.36 fold enrichment (6-mer frequency, TF over GST control)	1.02 fold enrichment (6-mer frequency, TF over GST control)	–
TACATT	1.32 fold enrichment (6-mer frequency, TF over GST control)	1.17 fold enrichment (6-mer frequency, TF over GST control)	1.23 fold enrichment (6-mer frequency, TF over GST control)	1.21 fold enrichment (6-mer frequency, TF over GST control)	1.26 fold enrichment (6-mer frequency, TF over GST control)	1.14 fold enrichment (6-mer frequency, TF over GST control)	1.29 fold enrichment (6-mer frequency, TF over GST control)	1.23 fold enrichment (6-mer frequency, TF over GST control)	1.19 fold enrichment (6-mer frequency, TF over GST control)	1.21 fold enrichment (6-mer frequency, TF over GST control)	1.25 fold enrichment (6-mer frequency, TF over GST control)	1.24 fold enrichment (6-mer frequency, TF over GST control)	1.09 fold enrichment (6-mer frequency, TF over GST control)	1.17 fold enrichment (6-mer frequency, TF over GST control)	1.11 fold enrichment (6-mer frequency, TF over GST control)	1.25 fold enrichment (6-mer frequency, TF over GST control)	1.16 fold enrichment (6-mer frequency, TF over GST control)	1.19 fold enrichment (6-mer frequency, TF over GST control)
